Experimental data as given in the supplement of paper PMC10849652.
Targets with a hit are over-represented here; the source holds about 8,800 in all. About 0.5% of all pairs of compound and target were hits.

How the values were obtained:
Assay in all cases: log2 fold change, soluble protein after heating vs DMSO (PISA); higher = thermal stabilisation; K562 lysate, 10 uM; active = over 0.2 and 3.5 SD of the protein, either way, in both replicates (recomputed)
[1] = compound: C1=CC=C(C=C1)[C@H](COC2=CC3=C(C=C2)NC(=O)N3)NC(=O)C4=CC=CN(C4=O)CC5=CC(=C(C=C5)F)F
How it was run: (§1)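 Log-two fold change in thermal stability relative to solvent controls is reported from duplicates. For each sample, crude K562 extract from dounce-homogenised pellets in PBS pH 7.4 with 1 mM MgCl2, at 1 mg/mL protein, was treated with 10 μM compound for 30 min. Aliquots heated for 3 min across 48°C-58°C were pooled, brought to 0.5% NP-40 at 4°C and cleared at 21,000xg for 90 min. The supernatant was quantified by TMTpro 16plex LC-MS/MS with channel sums equalised.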

[2] = compound: CC1=C(SC2=C1C(=N[C@H](C3=NN=C(N32)C)CC(=O)N)C4=CC=C(C=C4)Cl)C
How it was run: as §1

[3] = compound: CC1=C2C(=CC=C1)N=C(N(C2=O)C3=CC=CC=C3C)CN4C=NC5=C(N=CN=C54)N
How it was run: as §1

[4] = compound: Cc1sc2c(c1C)C(c1ccc(Cl)cc1)=N[C@@H](CC(=O)OC(C)(C)C)c1nnc(C)n1-2
How it was run: as §1

[5] = compound: c1ccc([C@@H]2C[C@H]2NC2CCNCC2)cc1
How it was run: as §1

Measured: log2 fold change

RNF149 (UniProt Q8NC42)
Sequence of UniProt Q8NC42 (Q8NC42 whole entry, looked up): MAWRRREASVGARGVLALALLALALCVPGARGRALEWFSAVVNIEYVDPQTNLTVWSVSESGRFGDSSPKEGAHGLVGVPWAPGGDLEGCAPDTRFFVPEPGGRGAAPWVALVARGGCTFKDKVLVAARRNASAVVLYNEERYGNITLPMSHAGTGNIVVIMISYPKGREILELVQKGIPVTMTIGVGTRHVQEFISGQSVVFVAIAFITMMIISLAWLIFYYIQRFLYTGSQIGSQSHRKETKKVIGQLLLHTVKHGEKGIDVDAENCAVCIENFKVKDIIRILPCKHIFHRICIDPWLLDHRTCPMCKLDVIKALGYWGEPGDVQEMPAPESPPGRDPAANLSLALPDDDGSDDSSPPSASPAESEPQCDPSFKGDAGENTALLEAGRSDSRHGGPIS
inactive: [1] -0.015 | [2] 0.022 | [3] -0.138 | [4] -0.081 | [5] 0

RBM42 (UniProt Q9BTD8)
inactive: [1] -0.014 | [2] -0.003 | [3] 0.107 | [4] 0.103 | [5] -0.006

SEC62 (UniProt Q99442)
Sequence of UniProt Q99442 (Q99442 whole entry, looked up): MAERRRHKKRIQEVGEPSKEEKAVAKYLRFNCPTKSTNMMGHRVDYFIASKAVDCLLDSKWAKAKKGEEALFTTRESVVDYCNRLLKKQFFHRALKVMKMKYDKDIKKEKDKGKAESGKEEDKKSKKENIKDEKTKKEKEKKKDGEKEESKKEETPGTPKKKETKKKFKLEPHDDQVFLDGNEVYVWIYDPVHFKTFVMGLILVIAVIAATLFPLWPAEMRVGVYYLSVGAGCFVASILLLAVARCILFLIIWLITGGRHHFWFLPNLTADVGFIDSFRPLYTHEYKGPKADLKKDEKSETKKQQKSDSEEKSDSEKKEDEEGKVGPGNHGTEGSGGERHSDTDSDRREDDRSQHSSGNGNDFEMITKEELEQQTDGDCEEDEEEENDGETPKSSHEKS
inactive: [1] 0.059 | [2] -0.017 | [3] 0.015 | [4] 0.043 | [5] -0.023

RNASEL (UniProt Q05823)
Sequence of UniProt Q05823 (Q05823 whole entry, looked up): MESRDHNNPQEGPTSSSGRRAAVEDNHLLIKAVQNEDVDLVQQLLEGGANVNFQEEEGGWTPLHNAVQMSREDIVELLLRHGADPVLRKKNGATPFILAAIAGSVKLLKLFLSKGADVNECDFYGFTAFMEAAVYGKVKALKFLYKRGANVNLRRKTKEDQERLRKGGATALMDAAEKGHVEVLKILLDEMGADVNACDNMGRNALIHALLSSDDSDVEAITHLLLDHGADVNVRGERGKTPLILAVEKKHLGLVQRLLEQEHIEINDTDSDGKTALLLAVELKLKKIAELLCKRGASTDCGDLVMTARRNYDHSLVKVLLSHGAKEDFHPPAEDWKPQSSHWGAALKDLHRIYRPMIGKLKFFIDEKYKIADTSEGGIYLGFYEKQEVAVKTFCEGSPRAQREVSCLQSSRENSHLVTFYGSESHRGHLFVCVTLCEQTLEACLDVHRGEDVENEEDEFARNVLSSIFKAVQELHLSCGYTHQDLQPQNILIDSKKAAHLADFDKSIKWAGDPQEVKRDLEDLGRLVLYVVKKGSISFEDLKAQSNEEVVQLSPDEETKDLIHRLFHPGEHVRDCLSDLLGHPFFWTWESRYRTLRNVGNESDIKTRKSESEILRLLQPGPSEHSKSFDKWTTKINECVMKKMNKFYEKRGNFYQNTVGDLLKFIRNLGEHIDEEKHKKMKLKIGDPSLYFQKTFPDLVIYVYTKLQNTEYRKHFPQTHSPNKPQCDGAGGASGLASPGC
inactive: [1] 0.047 | [2] -0.041 | [3] 0.068 | [4] -0.004 | [5] 0.046

RPL37A (UniProt P61513)
inactive: [1] -0.009 | [2] 0 | [3] -0.031 | [4] 0.191 | [5] 0.166

RABEPK (UniProt Q7Z6M1)
Sequence of UniProt Q7Z6M1 (Q7Z6M1 whole entry, looked up): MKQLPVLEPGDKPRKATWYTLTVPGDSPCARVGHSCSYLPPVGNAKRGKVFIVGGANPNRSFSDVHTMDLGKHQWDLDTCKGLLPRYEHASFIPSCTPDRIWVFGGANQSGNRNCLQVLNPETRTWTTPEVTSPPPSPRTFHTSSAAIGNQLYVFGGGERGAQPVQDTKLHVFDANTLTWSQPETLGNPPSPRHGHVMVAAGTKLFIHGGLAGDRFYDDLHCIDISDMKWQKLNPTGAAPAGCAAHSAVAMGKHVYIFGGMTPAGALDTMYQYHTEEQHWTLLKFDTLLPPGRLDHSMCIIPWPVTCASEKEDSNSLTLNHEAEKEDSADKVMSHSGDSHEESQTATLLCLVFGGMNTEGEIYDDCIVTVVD
inactive: [1] -0.032 | [2] 0.054 | [3] 0.026 | [4] 0.017 | [5] -0.071

SERPINI1 (UniProt Q99574)
inactive: [1] 0.067 | [2] -0.033 | [3] 0.031 | [4] -0.011 | [5] -0.021

RBBP8 isoform 2 (UniProt Q99708)
inactive: [1] -0.031 | [2] -0.133 | [3] 0.093 | [4] 0.046 | [5] -0.014

RNF170 (UniProt Q96K19)
Sequence of UniProt Q96K19 (Q96K19 whole entry, looked up): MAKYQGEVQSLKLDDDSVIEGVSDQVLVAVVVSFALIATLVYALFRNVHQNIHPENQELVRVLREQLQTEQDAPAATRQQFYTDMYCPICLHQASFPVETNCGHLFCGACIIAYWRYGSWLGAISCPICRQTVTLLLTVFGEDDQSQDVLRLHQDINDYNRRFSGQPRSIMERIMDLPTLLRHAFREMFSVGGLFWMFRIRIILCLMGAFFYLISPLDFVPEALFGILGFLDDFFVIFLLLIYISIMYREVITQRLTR
inactive: [1] -0.097 | [2] -0.115 | [3] 0.149 | [4] 0.285 | [5] -0.026

SDHA (UniProt P31040)
Sequence of UniProt P31040 (P31040 whole entry, looked up): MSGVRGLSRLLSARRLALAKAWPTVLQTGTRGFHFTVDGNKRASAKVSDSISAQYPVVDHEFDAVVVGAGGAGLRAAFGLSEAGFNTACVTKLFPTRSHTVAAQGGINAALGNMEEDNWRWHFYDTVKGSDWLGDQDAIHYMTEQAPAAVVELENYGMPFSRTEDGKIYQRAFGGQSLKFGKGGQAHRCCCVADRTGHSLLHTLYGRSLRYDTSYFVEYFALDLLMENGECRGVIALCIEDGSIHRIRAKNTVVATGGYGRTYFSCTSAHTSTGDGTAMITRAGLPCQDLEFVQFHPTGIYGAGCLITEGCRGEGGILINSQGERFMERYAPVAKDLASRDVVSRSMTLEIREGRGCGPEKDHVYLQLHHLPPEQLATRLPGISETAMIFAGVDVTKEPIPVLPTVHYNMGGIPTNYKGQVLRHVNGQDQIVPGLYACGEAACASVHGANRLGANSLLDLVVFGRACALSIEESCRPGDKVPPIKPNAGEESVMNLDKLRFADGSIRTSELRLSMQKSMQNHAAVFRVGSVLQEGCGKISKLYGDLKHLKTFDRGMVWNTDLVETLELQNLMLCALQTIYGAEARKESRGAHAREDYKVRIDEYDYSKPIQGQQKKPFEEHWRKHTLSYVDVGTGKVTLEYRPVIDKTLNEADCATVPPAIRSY
inactive: [1] 0.114 | [2] -0.012 | [3] -0.012 | [4] 0.005 | [5] -0.007

RPL28 (UniProt P46779)
inactive: [1] 0.042 | [2] -0.02 | [3] 0.001 | [4] -0.008 | [5] 0.041

RNF113A (UniProt O15541)
Sequence of UniProt O15541 (O15541 whole entry, looked up): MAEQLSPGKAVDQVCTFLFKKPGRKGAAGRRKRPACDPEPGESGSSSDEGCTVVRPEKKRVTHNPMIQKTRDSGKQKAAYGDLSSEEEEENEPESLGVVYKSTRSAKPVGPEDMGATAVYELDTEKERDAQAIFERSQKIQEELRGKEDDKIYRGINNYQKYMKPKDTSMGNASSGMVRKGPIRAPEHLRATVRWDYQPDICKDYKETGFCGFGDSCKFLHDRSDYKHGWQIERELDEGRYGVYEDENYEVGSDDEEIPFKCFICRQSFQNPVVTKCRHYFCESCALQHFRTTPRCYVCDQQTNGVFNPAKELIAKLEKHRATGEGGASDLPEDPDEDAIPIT
inactive: [1] 0.047 | [2] -0.022 | [3] -0.018 | [4] -0.065 | [5] -0.066

RPL27 (UniProt P61353)
inactive: [1] 0.034 | [2] 0.031 | [3] 0.003 | [4] 0.008 | [5] 0.101

RNF123 (UniProt Q5XPI4)
Sequence of UniProt Q5XPI4 (Q5XPI4 whole entry, looked up): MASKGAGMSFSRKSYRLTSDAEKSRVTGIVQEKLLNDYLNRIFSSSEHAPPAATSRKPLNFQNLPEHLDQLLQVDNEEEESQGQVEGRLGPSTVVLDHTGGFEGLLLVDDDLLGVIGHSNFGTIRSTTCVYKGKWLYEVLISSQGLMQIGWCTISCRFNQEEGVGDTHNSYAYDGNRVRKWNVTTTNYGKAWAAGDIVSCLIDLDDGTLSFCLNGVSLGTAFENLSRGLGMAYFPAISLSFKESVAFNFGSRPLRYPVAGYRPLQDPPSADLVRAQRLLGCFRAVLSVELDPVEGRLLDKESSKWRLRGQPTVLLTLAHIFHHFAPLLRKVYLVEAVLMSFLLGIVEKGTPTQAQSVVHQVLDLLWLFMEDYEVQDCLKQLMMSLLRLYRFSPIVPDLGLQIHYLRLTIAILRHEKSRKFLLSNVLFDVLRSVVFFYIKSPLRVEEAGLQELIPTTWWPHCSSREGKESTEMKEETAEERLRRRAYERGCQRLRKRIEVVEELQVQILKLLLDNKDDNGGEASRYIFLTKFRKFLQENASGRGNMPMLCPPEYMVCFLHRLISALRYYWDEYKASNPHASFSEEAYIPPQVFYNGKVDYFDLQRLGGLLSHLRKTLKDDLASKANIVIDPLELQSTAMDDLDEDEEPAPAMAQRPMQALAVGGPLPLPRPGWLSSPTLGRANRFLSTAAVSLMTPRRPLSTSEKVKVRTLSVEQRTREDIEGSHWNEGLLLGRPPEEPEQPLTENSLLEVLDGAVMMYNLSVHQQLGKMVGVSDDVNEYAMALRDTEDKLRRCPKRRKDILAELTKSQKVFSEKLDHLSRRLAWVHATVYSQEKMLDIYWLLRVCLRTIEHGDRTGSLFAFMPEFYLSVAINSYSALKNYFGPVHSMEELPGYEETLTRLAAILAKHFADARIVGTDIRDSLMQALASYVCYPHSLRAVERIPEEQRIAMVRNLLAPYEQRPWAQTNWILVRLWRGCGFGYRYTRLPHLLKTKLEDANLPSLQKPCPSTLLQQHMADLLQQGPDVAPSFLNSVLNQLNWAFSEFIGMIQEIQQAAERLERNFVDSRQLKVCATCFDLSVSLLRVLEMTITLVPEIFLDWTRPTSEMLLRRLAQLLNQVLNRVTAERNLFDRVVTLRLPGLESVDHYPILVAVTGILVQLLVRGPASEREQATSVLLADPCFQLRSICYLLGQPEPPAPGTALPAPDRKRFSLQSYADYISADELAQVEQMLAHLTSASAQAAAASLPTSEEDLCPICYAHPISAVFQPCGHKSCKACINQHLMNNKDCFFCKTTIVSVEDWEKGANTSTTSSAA
inactive: [1] -0.019 | [2] -0.024 | [3] 0.019 | [4] 0.005 | [5] 0.047

RHAG (UniProt Q02094)
Sequence of UniProt Q02094 (Q02094 whole entry, looked up): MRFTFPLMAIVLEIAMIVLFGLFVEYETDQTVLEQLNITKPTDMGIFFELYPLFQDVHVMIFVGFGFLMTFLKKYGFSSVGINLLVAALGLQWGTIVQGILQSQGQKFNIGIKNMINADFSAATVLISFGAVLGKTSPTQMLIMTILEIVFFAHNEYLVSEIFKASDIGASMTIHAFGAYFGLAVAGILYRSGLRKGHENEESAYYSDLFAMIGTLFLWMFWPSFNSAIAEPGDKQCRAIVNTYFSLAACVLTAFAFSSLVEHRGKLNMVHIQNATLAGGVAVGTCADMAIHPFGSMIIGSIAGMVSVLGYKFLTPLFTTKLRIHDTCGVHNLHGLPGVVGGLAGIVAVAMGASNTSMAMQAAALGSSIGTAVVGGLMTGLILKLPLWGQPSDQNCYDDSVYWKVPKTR
inactive: [1] 0.033 | [2] -0.076 | [3] 0.145 | [4] -0.066 | [5] -0.143
